Values joined by “and” are separate entries in the source; they are usually repeats but may differ in a detail not shown here. Equal entries are not always repeated. Inconclusive results are not listed. Values without a mark were called inactive. Active and inactive are the calls of the source. Calls follow the shape of the dose curve; as a rule, active = well fitted curve in the direction sought with a large enough effect in the repeat runs; inconclusive = weak or mixed curves; inactive = no such curve, though single readings can be large; an effect the other way counts as inactive or inconclusive.
assay: A CellTox Green Cytotoxicity Assay to monitor cytotoxicity in HEK293 cells - 40 hour (AID 1224871); settings: CellTox Green fluorescence; series mostly up to 76.8 µM; cytotoxicity increase: at the top concentration; also: nearly all actives have a fitted effect of over 45% in size
Method in brief: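 Fluorescence intensity, read at 0, 8, 16, 24, 32 and 40 h of compound treatment, reflected dye binding to DNA of dead HEK293 cells; compounds (23 nL, DMSO) were added 5 h after plating cells with reagent.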
% is scaled to controls: 0 for no effect and ±100 for the full control effect; potency is read from the fitted curve at half-maximal effect.

SMILES | Potency | cytotoxicity increase
N#CC(C#N)=NNc1cccc(Cl)c1 | 49 µM (active) | 
Oc1cc(Cl)c(Cl)c(Cl)c1Cl |  | 24.3%
Nc1ccc(N=Nc2ccccc2)cc1 |  | -2.88%
CCO/N=C(\CC)C1=C(O)CC(c2c(C)cc(C)cc2C)CC1=O (configuration not stated) |  | -1.49%
CCNc1nc(NC(C)C(C)C)nc(SC)n1 (configuration not stated) |  | -2.18%
Brc1ccc(Oc2ccc(Br)cc2Br)c(Br)c1 |  | 19.7%
CC(C)[C@@H](Nc1ccc(C(F)(F)F)cc1Cl)C(=O)OC(C#N)c1cccc(Oc2ccccc2)c1 (some centres not stated) |  | -2.63%
CC(C)Br |  | -9.84%
CC(C)N(C(=O)SC/C(Cl)=C/Cl)C(C)C | 43.9 µM (active) | 
COC(=O)c1cc(Oc2ccc(Cl)cc2Cl)ccc1[N+](=O)[O-] |  | 6.32%
CC1(C)C(C=C(Cl)Cl)C1C(=O)OC(C#N)c1ccc(F)c(Oc2ccccc2)c1 (configuration not stated) |  | -14.8%
CCC(C)Nc1c([N+](=O)[O-])cc(C(C)(C)C)cc1[N+](=O)[O-] (configuration not stated) |  | 16.2%
CC(C)=CCN1CC[C@@]2(C)c3cc(O)ccc3C[C@@H]1[C@@H]2C |  | 1.46%
O=C(NC(=O)c1ccccc1Cl)Nc1ccc(OC(F)(F)F)cc1 |  | -0.743%
C[C@]12Cc3cn[nH]c3C[C@@H]1CC[C@@H]1[C@@H]2CC[C@@]2(C)[C@H]1CC[C@]2(C)O |  | 27.2% [at 35.3 µM]
C#CCC1=C(C)C(OC(=O)C2C(C=C(C)C)C2(C)C)CC1=O (configuration not stated) |  | 0.476%
c1ccc2c(c1)cc1ccc3cccc4ccc2c1c34 |  | 9.73%
CC1(C)[C@H](/C=C2\CCSC2=O)[C@@H]1C(=O)OCc1coc(Cc2ccccc2)c1 |  | 10.7%
CC(C)N(C(=O)CCl)c1ccccc1 | inactive | 
O=C1C[C@@H]2OCC=C3CN4CC[C@]56c7ccccc7N1[C@H]5[C@H]2[C@H]3C[C@H]46 |  | 0.497% [at 35.3 µM]

assay: qHTS RealTime-Glo MT Cell Viability Assay in HEK293 cells - 16 hour (AID 1224872); settings: RealTime-Glo luminescence; series mostly up to 76.8 µM; activity change, negative = cytotoxicity: at the top concentration; also: nearly all actives have a fitted effect of over 50% in size; as to activity change, negative = cytotoxicity: top concentration of the series differs between compounds
Method in brief: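 Luminescence generated by NanoLuc from substrate produced by living HEK293 cells served as the viability signal. Each value reflects the reading at its stated time point during continuous 40 h compound exposure at 37 C.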

SMILES | Potency | activity change, negative = cytotoxicity
CN(C)c1ccc(N)cc1 | 42.6 µM (active) | 
C=CCOC(=O)c1ccccc1N |  | -25%
O=[N+]([O-])C(Br)Br | 55 µM (active) | 
c1ccc(Nc2ccc(Nc3ccccc3)cc2)cc1 | 19.4 µM (active) | 
Nc1ccccc1-c1ccccc1 |  | -14%
C[C@]12CC[C@H]3[C@@H](CCC4=CC(=O)CC[C@@H]43)[C@@H]1CC[C@@H]2OC(=O)CCc1ccco1 |  | -15.1% [at 35.3 µM]
BrCC(Br)(Br)Br | 25.5 µM (active) | 
CC(=O)C(Cl)C(=O)N(C)C (configuration not stated) |  | -4.74%
Cc1cc(C2CC2)nc(Nc2ccccc2)n1 | 21.9 µM (active) | 
Cc1c([N+](=O)[O-])cc2c(c1[N+](=O)[O-])C(C)(C)CC2(C)C |  | -16.3%
Cc1ccc2cc3c(ccc4ccccc43)c3c2c1CC3 |  | -13.4% [at 35.3 µM]
Oc1ccc2[nH]cc(CCCCN3CC=C(c4ccccc4)CC3)c2c1 | 9.52 µM (active) | 
CCc1cccc(C)c1N(C(=O)CCl)[C@@H](C)COC |  | -24.6%
FC(F)C(F)(F)OCC(Cn1cncn1)c1ccc(Cl)cc1Cl (configuration not stated) | 24.4 µM (active) | 

assay: qHTS RealTime-Glo MT Cell Viability Assay in HepG2 cells - 8 hour (AID 1224873); settings: RealTime-Glo luminescence; series mostly up to 76.8 µM; viability change, negative = cytotoxic: at the top concentration; also: nearly all actives have a fitted effect of over 55% in size
Method in brief: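 HepG2 cells mixed with RealTime-Glo MT reagents (NanoLuc plus cell-permeant prosubstrate) were seeded at 600 cells/well, incubated 5 h at 37 C/5% CO2, then pinned with compounds in DMSO; nonlytic luminescence tracked viability during 40 h treatment.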

SMILES | viability change, negative = cytotoxic | Potency
N#CC(C#N)=NNc1cccc(Cl)c1 | -16.9% | 
CC1=C2C[C@H]3[C@@H](CC=C4C[C@@H](O)CC[C@@]43C)[C@@H]2CC[C@]12O[C@@H]1C[C@H](C)CN[C@H]1[C@H]2C | -16.7% [at 35.3 µM] | 
C=CCOC(=O)c1ccccc1N | -1.13% | 
CCNc1nc(NC(C)C(C)C)nc(SC)n1 (configuration not stated) | 1.41% | 
Brc1ccc(Oc2ccc(Br)cc2Br)c(Br)c1 | -5.59% | 
O=S(=O)(NS(=O)(=O)C(F)(F)F)C(F)(F)F | -13.2% | 
Nc1ccccc1-c1ccccc1 | 0.182% | 
CC(C)Br | -0.126% | 
C[C@]12CC[C@H]3[C@@H](CCC4=CC(=O)CC[C@@H]43)[C@@H]1CC[C@@H]2OC(=O)CCc1ccco1 | -9.08% [at 35.3 µM] | 
COC(=O)c1cc(Oc2ccc(Cl)cc2Cl)ccc1[N+](=O)[O-] | -23.2% | 
CCC(C)Nc1c([N+](=O)[O-])cc(C(C)(C)C)cc1[N+](=O)[O-] (configuration not stated) | 0.461% | 
CC(=O)C(Cl)C(=O)N(C)C (configuration not stated) | -13.6% | 
Cc1c([N+](=O)[O-])cc2c(c1[N+](=O)[O-])C(C)(C)CC2(C)C | 0.381% | 
CC(C)=CCN1CC[C@@]2(C)c3cc(O)ccc3C[C@@H]1[C@@H]2C | -6.82% | 
O=C(NC(=O)c1ccccc1Cl)Nc1ccc(OC(F)(F)F)cc1 | -1.67% | 
C[C@]12Cc3cn[nH]c3C[C@@H]1CC[C@@H]1[C@@H]2CC[C@@]2(C)[C@H]1CC[C@]2(C)O | 3.07% [at 35.3 µM] | 
C#CCC1=C(C)C(OC(=O)C2C(C=C(C)C)C2(C)C)CC1=O (configuration not stated) | -14.8% | 
Cc1ccc2cc3c(ccc4ccccc43)c3c2c1CC3 | 1.25% [at 35.3 µM] | 
Oc1ccc2[nH]cc(CCCCN3CC=C(c4ccccc4)CC3)c2c1 | -13.1% [at 35.3 µM] | 
FC(F)C(F)(F)OCC(Cn1cncn1)c1ccc(Cl)cc1Cl (configuration not stated) |  | 54.6 µM (active)
O=C1C[C@@H]2OCC=C3CN4CC[C@]56c7ccccc7N1[C@H]5[C@H]2[C@H]3C[C@H]46 | -0.763% [at 35.3 µM] | 

assay: qHTS RealTime-Glo MT Cell Viability Assay in HEK293 cells - 40 hour (AID 1224874); settings: RealTime-Glo luminescence; max response: stronger effect = lower value; also: nearly all actives have a fitted effect of over 50% in size
Method in brief: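 Viable HEK293 cells reduce a cell-permeant prosubstrate; the product diffuses out and is consumed by NanoLuc in the medium to give light. Compounds went in after a 5 h incubation and plates were read over the treatment course.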

SMILES | Potency | max response
Oc1cc(Cl)c(Cl)c(Cl)c1Cl | 47.8 µM (active) | 
C=CCOC(=O)c1ccccc1N |  | -17.8%
O=[N+]([O-])C(Br)Br | 55 µM (active) | 
O=S(=O)(NS(=O)(=O)C(F)(F)F)C(F)(F)F | 1.94 µM (active) | 
Nc1ccccc1-c1ccccc1 |  | -12.7%
CC(C)[C@@H](Nc1ccc(C(F)(F)F)cc1Cl)C(=O)OC(C#N)c1cccc(Oc2ccccc2)c1 (some centres not stated) |  | -6.7%
CC(C)N(C(=O)SC/C(Cl)=C/Cl)C(C)C |  | -22.2%
C[C@]12CC[C@H]3[C@@H](CCC4=CC(=O)CC[C@@H]43)[C@@H]1CC[C@@H]2OC(=O)CCc1ccco1 |  | -8.1%
CC1(C)C(C=C(Cl)Cl)C1C(=O)OC(C#N)c1ccc(F)c(Oc2ccccc2)c1 (configuration not stated) |  | -18.6%
BrCC(Br)(Br)Br | 45.3 µM (active) | 
Oc1ccc([C@H]2CNCc3c2ccc(O)c3O)cc1O |  | -21.9%
CC(=O)C(Cl)C(=O)N(C)C (configuration not stated) |  | 3.79%
Cc1cc(C2CC2)nc(Nc2ccccc2)n1 | 21.9 µM (active) | 
Cc1c([N+](=O)[O-])cc2c(c1[N+](=O)[O-])C(C)(C)CC2(C)C |  | -1.57%
c1ccc2c(c1)cc1ccc3cccc4ccc2c1c34 |  | -10.6%
Cc1ccc2cc3c(ccc4ccccc43)c3c2c1CC3 |  | 6.91%
CC(C)N(C(=O)CCl)c1ccccc1 | 49 µM (active) and 38.9 µM (active) | 
